Results reported in PubChem BioAssay (EPA / NIEHS).
Activity calls are given as the source filed them. How the source made its calls: active means hit-call score of the fitted dose curve at least 0.9, where 1 is the maximum; inactive means score below 0.9.

Assays:
[1] = ATG_GLI_CIS: Attagene CIS-FACTORIAL HepG2 Assay for human Zinc Finger Protein GLI1 (AID 2282945); conditions: HepG2, Attagene cis-factorial reporter mRNA, GLI element; actives raise or lower the signal
Outline: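 Bidirectional curve fits relative to DMSO, using reporter mRNA levels from RT-PCR plus capillary electrophoresis. Cells were HepG2 transiently carrying cis-regulated reporter constructs, harvested 24 h after dosing.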

[2] = ATG_GRE_CIS: Attagene CIS-FACTORIAL HepG2 Assay for human Glucocorticoid Response Elements (GRE) (AID 2282947); conditions: HepG2 GRE cis-reporter, Attagene multiplex mRNA; actives raise or lower the signal
Outline: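 Reporter transcripts read by RT-PCR with capillary electrophoresis fluorescence after a 24 h chemical exposure of HepG2 cells transiently transfected with multiple cis-element reporter units. Gain or loss fitted against DMSO.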

[3] = ATG_ISRE_CIS: Attagene CIS-FACTORIAL HepG2 Assay for human Interferon Regulatory Factor 1 (IRF1) binding to an Interferon-Stimulated Response Element (ISRE) (AID 2282948); conditions: HepG2 ISRE cis-reporter (Attagene), mRNA transcription readout; actives raise or lower the signal
Outline: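 Signal reflects induction or loss of ISRE-linked reporter mRNA in transiently transfected HepG2 cells after a 24 h treatment, detected by fluorescent RT-PCR fragments on capillary electrophoresis and normalised to DMSO.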

[4] = ATG_M_32_CIS: Attagene CIS-FACTORIAL HepG2 Assay for M32 Transcription Factor (Internal Marker) (AID 2282949); conditions: HepG2 Attagene cis-factorial M32 reporter, mRNA; actives raise or lower the signal;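 further: background control marker of the multiplexed CIS panel rather than a real target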
Outline: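 HepG2 human liver cells transiently transfected with cis-promoter-driven multiple reporter transcription units, dosed 24 h. Reporter mRNA quantified by RT-PCR, FAM-labelled primer extension, HpaI digest and capillary electrophoresis; bidirectional fit versus DMSO baseline.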

[5] = ATG_M_06_CIS: Attagene CIS-FACTORIAL HepG2 Assay for M06 Transcription Factor (Internal Marker) (AID 2282950); conditions: HepG2 Attagene CIS-FACTORIAL M06 internal marker reporter; actives raise or lower the signal
Outline: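 Internal background marker within multiplexed cis-reporter HepG2 system. Cells transiently transfected, dosed 24 h; reporter mRNA measured by RT-PCR, HpaI digestion and capillary electrophoresis. Bidirectional fit relative to DMSO.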

[6] = target: Hypoxia-inducible factor 1-alpha (Homo sapiens) (UniProt Q16665); test: ATG_HIF1a_CIS: Attagene CIS-FACTORIAL HepG2 Assay for human Hypoxia Inducible Factor 1 (HIF1A) (AID 2282951); conditions: HepG2 Attagene cis-factorial HIF1a reporter transcription; actives raise or lower the signal
Hypoxia-inducible factor 1-alpha (Homo sapiens), sequence (Q16665 whole entry, looked up): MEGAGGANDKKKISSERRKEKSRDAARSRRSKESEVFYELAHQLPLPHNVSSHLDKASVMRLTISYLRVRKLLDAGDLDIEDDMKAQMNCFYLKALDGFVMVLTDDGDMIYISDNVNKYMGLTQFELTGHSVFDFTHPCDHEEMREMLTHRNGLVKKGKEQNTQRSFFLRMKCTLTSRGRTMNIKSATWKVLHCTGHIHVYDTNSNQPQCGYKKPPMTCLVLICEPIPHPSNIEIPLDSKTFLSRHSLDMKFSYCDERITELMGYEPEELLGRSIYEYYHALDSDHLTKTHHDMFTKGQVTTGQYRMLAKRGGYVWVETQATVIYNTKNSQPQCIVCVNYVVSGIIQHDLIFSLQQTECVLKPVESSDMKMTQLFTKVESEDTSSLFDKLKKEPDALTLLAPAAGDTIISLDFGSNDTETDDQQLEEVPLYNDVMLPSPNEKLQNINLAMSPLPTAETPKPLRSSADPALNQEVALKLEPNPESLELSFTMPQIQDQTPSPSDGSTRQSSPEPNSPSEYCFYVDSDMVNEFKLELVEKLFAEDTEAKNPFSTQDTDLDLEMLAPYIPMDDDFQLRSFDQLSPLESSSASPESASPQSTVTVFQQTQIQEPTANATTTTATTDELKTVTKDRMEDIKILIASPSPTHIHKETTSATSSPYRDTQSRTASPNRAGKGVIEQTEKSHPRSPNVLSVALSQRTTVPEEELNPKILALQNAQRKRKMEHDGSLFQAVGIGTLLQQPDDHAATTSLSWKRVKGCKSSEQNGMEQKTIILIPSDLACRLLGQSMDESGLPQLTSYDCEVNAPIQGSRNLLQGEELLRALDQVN
Outline: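 After 24 h chemical exposure of reporter-transfected HepG2 cells, reporter cDNA was PCR-amplified, labelled by 6-FAM primer extension (2 min 95 C, 20 s 68 C, 10 min 72 C), HpaI-cut (2 h, 37 C) and analysed by CE.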

[7] = target: Hepatocyte nuclear factor 6 (Homo sapiens) (UniProt Q9UBC0); test: ATG_HNF6_CIS: Attagene CIS-FACTORIAL HepG2 Assay for human Hepatocyte Nuclear Factor 6 (HNF6) (AID 2282952); conditions: HepG2 Attagene cis-factorial HNF6 reporter transcription; actives raise or lower the signal
Hepatocyte nuclear factor 6 (Homo sapiens), sequence (Q9UBC0 whole entry, looked up): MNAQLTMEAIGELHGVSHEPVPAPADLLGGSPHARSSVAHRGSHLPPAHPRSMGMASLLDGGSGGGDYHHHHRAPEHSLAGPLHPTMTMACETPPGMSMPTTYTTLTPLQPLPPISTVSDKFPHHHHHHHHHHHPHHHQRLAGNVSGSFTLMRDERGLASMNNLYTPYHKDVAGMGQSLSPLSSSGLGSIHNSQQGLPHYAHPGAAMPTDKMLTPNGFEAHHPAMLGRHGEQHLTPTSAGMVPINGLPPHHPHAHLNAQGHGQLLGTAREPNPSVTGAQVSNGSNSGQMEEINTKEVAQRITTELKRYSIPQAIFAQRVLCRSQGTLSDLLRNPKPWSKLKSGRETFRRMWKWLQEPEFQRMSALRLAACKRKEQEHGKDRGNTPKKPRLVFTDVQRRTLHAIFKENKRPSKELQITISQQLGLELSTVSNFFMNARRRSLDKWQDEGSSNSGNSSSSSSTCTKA
Outline: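 Activity values derive from bidirectional fitting against DMSO of reporter mRNA levels, measured by capillary electrophoresis of labelled RT-PCR products from HepG2 cells exposed 24 h.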

[8] = target: Heat shock factor protein 1 (Homo sapiens) (UniProt Q00613); test: ATG_HSE_CIS: Attagene CIS-FACTORIAL HepG2 Assay for human Heat Shock Transcription Factor 1 (HSE) (AID 2282953); conditions: HepG2 HSE cis-reporter, Attagene RNA transcription; actives raise or lower the signal
Heat shock factor protein 1 (Homo sapiens), sequence (Q00613 whole entry, looked up): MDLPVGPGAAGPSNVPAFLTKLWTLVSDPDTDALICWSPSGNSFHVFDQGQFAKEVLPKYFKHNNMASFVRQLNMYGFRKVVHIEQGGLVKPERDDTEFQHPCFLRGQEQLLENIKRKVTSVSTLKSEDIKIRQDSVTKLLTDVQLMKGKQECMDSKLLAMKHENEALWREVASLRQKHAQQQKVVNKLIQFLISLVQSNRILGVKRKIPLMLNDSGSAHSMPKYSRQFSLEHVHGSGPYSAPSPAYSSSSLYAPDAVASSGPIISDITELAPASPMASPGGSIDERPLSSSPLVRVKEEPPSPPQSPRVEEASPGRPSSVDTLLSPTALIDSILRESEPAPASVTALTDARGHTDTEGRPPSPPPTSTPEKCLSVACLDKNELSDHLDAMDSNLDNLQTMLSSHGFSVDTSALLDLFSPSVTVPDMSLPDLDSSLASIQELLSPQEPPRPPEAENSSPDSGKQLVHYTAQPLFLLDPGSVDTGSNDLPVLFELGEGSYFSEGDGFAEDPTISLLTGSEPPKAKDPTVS
Outline: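 HepG2 cells transfected with cis-promoter reporter units sensing endogenous transcription factor activity; reporter mRNA quantified 24 h post-dose by RT-PCR and capillary electrophoresis of 6-FAM-labelled products. Bidirectional fitting against DMSO.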

[9] = ATG_MRE_CIS: Attagene CIS-FACTORIAL HepG2 Assay for human Metal Responsive Element (MRE) (AID 2282954); conditions: HepG2 MRE cis-reporter transcription, Attagene multiplex; actives raise or lower the signal
Outline: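 Endogenous MRE-dependent transcription read as reporter mRNA in transiently transfected human HepG2 cells at 24 h. RNA reverse-transcribed, PCR-amplified, labelled and resolved by capillary electrophoresis; gain or loss relative to DMSO.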

[10] = ATG_PBREM_CIS: Attagene CIS-FACTORIAL HepG2 Assay for human Phenobarbital-responsive Enhancer Module (PBREM) (AID 2282955); conditions: HepG2 PBREM cis-reporter, Attagene multiplexed transcription; actives raise or lower the signal
Outline: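 Measures endogenous factor action on a phenobarbital-responsive enhancer module. HepG2 transiently carrying cis reporters, 24 h treatment, mRNA read-out by RT-PCR plus capillary electrophoresis.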

[11] = target: Paired box protein Pax-6 (Homo sapiens) (UniProt P26367); test: ATG_Pax6_CIS: Attagene CIS-FACTORIAL HepG2 Assay for human Paired Box 6 (PAX6) (AID 2282956); conditions: HepG2 CIS-FACTORIAL PAX6 reporter transcription, RNA readout; actives raise or lower the signal
Paired box protein Pax-6 (Homo sapiens), sequence (P26367 whole entry, looked up): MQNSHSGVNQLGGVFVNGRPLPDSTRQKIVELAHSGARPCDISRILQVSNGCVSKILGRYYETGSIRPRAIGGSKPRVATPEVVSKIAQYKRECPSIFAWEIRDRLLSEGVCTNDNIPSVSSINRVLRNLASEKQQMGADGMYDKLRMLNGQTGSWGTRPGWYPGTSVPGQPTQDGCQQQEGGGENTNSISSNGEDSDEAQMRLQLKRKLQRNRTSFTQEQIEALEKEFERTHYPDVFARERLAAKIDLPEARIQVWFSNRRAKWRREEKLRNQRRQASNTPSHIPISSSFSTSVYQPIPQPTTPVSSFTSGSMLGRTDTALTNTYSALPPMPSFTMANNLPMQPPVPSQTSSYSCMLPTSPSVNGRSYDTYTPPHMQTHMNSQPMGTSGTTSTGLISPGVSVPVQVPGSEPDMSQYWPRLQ
Outline: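 Values derive from bidirectional curve fitting of reporter mRNA signal relative to DMSO. HepG2 cells bearing transfected cis-regulated MRTUs were exposed for 24 h; transcripts were read by RT-PCR and capillary electrophoresis.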

[12] = ATG_PXRE_CIS: Attagene CIS-FACTORIAL HepG2 Assay for human Pregnane X Receptor Element (PXRE) (AID 2282957); conditions: HepG2 Attagene CIS-FACTORIAL PXRE reporter, mRNA; actives raise or lower the signal
Outline: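 Fluorescent capillary electrophoresis of amplified reporter cDNA gave the signal, collected 24 h after dosing HepG2 cells that held transfected cis-element reporter constructs.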

[13] = ATG_PPRE_CIS: Attagene CIS-FACTORIAL HepG2 Assay for human Peroxisome Proliferator-activated Response Element (PPRE) (AID 2282958); conditions: HepG2 PPRE cis-element reporter, Attagene transcription factor profiling; actives raise or lower the signal
Outline: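 PPRE activity in HepG2: transient cis-reporter transfection, 24 h compound incubation, reporter mRNA by RT-PCR and CE fluorescence; gain/loss fitted against DMSO.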

[14] = ATG_RORE_CIS: Attagene CIS-FACTORIAL HepG2 Assay for human RAR-related Orphan Receptor Element (RORE) (AID 2282959); conditions: HepG2 Attagene cis-factorial RORE reporter, mRNA; actives raise or lower the signal
Outline: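 A 24-hour exposure of transfected HepG2 hepatoma cells precedes RNA isolation and reporter RT-PCR. Labeled products are digested with HpaI and resolved by capillary electrophoresis, with gain or loss of signal scored relative to DMSO.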

[15] = target: Transcription factor Sp1 (Homo sapiens) (UniProt P08047); test: ATG_Sp1_CIS: Attagene CIS-FACTORIAL HepG2 Assay for human Specificity Protein 1 (Sp1) (AID 2282961); conditions: HepG2 Sp1 cis-reporter transcription, actives raise or lower the signal
Transcription factor Sp1 (Homo sapiens), sequence (P08047 whole entry, looked up, the tested form may be a part): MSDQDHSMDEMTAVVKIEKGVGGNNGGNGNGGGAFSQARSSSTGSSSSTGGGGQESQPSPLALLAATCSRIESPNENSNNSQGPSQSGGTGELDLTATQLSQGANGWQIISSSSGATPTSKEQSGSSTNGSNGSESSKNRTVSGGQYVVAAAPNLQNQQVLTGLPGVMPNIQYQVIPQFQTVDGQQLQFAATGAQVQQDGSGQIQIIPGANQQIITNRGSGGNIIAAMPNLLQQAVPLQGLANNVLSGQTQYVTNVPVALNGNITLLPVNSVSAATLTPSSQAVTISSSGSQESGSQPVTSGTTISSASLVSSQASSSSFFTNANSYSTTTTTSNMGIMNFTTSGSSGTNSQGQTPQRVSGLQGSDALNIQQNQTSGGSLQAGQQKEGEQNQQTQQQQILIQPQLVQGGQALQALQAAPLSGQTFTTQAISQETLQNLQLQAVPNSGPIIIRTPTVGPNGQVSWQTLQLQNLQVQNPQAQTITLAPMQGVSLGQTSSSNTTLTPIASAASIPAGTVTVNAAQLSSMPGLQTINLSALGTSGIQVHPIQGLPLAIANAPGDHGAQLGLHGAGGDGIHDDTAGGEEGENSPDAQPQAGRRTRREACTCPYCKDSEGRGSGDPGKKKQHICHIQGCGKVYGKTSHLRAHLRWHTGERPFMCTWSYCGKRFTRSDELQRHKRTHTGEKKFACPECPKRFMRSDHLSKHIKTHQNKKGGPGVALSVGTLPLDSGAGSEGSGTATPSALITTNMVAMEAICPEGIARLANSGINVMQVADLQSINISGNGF
Outline: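 Liver-derived HepG2 cells, cis-element reporter library, 24 h treatment; RNA isolated, cDNA amplified with reporter-specific primers, FAM-labeled fragments sized on capillary analyzer. DMSO baseline, bidirectional curve fit.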

[16] = ATG_SREBP_CIS: Attagene CIS-FACTORIAL HepG2 Assay for human Sterol Regulatory Element Binding (SREBP) (AID 2282962); conditions: HepG2 Attagene cis-factorial SREBP reporter, mRNA; actives raise or lower the signal
Outline: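 Values derive from bidirectional curve fitting with DMSO as baseline. The underlying measurement is reporter mRNA from cis-element-regulated units in transiently transfected HepG2, quantified by RT-PCR and capillary electrophoresis after 24 h exposure.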

[17] = target: Signal transducer and activator of transcription 3 (Homo sapiens) (UniProt P40763); test: ATG_STAT3_CIS: Attagene CIS-FACTORIAL HepG2 Assay for human Signal Transducer and Activator of Transcription 3 (STAT3) (AID 2282963); conditions: HepG2, Attagene cis-factorial STAT3 reporter transcription; actives raise or lower the signal
Signal transducer and activator of transcription 3 (Homo sapiens), sequence (P40763 whole entry, looked up): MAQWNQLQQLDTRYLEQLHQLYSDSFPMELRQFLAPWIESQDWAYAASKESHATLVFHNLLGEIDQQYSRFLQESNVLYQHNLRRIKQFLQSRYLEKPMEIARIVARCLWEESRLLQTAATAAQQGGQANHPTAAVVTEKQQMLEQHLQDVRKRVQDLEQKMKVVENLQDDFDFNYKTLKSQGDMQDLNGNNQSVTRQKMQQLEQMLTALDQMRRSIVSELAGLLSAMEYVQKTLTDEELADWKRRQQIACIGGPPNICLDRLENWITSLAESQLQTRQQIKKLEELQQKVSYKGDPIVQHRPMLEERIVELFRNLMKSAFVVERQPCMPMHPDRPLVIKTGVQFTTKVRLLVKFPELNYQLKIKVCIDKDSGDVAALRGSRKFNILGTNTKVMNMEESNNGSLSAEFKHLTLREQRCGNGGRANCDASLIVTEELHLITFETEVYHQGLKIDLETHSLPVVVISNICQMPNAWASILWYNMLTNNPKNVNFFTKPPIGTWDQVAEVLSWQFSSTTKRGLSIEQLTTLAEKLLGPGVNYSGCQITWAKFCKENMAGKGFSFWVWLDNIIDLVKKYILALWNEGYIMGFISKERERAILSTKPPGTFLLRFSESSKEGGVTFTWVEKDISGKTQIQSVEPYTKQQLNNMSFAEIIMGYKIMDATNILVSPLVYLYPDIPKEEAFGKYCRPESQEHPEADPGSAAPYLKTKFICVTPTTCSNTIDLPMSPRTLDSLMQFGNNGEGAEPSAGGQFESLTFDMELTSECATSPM
Outline: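 Readout is reporter transcript quantified by RT-PCR and capillary electrophoresis, with 6-FAM primer extension and HpaI digestion. Total RNA is taken 24 h after dosing transiently transfected HepG2 carrying cis-regulated reporter units. Bidirectional fit against DMSO.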

[18] = ATG_TA_CIS: Attagene CIS-FACTORIAL HepG2 Assay for human TA Basal Promoter (AID 2282964); conditions: HepG2 Attagene CIS-factorial TA basal promoter reporter; actives raise or lower the signal
Outline: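 HepG2 cells transiently transfected with multiple reporter units under cis promoter elements, reporting endogenous transcription factor activity; this endpoint tracks the TA basal promoter as background control. Reporter mRNA after 24 h dosing measured by RT-PCR/capillary electrophoresis; bidirectional fits versus DMSO.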

[19] = ATG_Sox_CIS: Attagene CIS-FACTORIAL HepG2 Assay for human SRY-box transcription factor (SOX) (AID 2282960); conditions: HepG2 Attagene cis-factorial SOX reporter, mRNA; actives raise or lower the signal
Outline: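 HepG2, cis reporter units, 24 h exposure. Reporter mRNA: RT-PCR → FAM labelling → HpaI → CE fluorescence. Bidirectional fit vs DMSO.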

[20] = target: Bile acid receptor (Homo sapiens) (UniProt Q96RI1); test: ATG_IR1_CIS: Attagene CIS-FACTORIAL HepG2 Assay for human Nuclear Receptor Subfamily 1 Group H Member 4 (NR1H4), IR1 submotif (AID 2282946); conditions: IR1 reporter transcription, actives raise or lower the signal
Bile acid receptor (Homo sapiens), sequence (Q96RI1 whole entry, looked up): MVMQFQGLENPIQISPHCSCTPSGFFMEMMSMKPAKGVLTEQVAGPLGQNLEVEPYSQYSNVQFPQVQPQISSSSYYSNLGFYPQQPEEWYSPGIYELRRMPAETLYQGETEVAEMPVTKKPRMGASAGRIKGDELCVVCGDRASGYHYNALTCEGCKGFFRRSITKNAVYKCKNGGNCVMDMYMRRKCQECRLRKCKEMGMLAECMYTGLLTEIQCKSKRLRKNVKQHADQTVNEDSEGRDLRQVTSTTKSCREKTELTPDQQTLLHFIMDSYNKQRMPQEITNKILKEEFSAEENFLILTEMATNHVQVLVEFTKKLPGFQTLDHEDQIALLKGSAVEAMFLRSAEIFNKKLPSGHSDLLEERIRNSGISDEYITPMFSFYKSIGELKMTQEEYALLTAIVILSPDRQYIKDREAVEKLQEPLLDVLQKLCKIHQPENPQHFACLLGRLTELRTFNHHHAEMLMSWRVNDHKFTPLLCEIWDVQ
Outline: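 HepG2 cells transiently transfected with multiplexed cis-element reporter units read endogenous transcription factor activity. After 24 h compound exposure, reporter mRNA was quantified by RT-PCR, fluorescent labelling, HpaI digestion and capillary electrophoresis; bidirectional fitting versus DMSO baseline.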

Measured: AC50

CC(C)(C)c1cc(O)c(C(C)(C)C)cc1O
inactive: [2] | [5] | [6] | [7] | [12] | [17]
active: [1] 114 µM | [3] 114 µM | [4] 40.6 µM | [8] 64.3 µM | [9] 39.2 µM | [10] 61.6 µM | [11] 34.3 µM | [13] 30.9 µM | [14] 22.6 µM | [15] 65.5 µM | [16] 7.79 µM | [18] 42.2 µM

Nc1ccc2c(c1)C(=O)c1ccccc1C2=O
active: [12] 26.9 µM
not listed: [20]
inactive: all other assays above

Cc1ccc(C)c(O)c1C
not listed: [19] | [20]
inactive: all other assays above

C=CCOC(=O)c1ccccc1C(=O)OCC=C
active: [20] 25.9 µM | [12] 26.7 µM
not listed: [2] | [10] | [13]
inactive: all other assays above

CC(=O)OC/C=C(\C)CCC=C(C)C
active: [12] 48.3 µM
not listed: [19] | [20]
inactive: all other assays above

Nc1ccccc1N
active: [6] 41.3 µM | [9] 38.2 µM | [11] 23 µM | [12] 82.4 µM | [13] 15.7 µM | [14] 28.5 µM | [15] 25.9 µM | [18] 50.8 µM
not listed: [20]
inactive: all other assays above

CCCCCCCCCCCCCO
active: [4] 34.3 µM | [6] 8.99 µM | [11] 34.3 µM
not listed: [14] | [20]
inactive: all other assays above

Nc1ccc(S(=O)(=O)c2ccc(N)cc2)cc1
not listed: [2] | [6] | [10] | [19]
inactive: all other assays above
